TDP1 block: qHTS Assay for Inhibitors of Tyrosyl-DNA Phosphodiesterase (TDP1). recombinant TDP1, AlphaScreen DNA substrate cleavage. AID 485290, 2010. 0.28% of 350,000 active. Tyrosyl-DNA phosphodiesterase 1 (Homo sapiens), Q9NUW8. Potency, µM (highest dose often 130 µM), for inactives: top-dose activity change, negative = inhibition, hits mostly inhibitors; also: potency is read from the fitted curve at half-maximal effect; nearly all actives have a fitted effect of over 40% in size
Target sequence (Q9NUW8 whole entry, looked up): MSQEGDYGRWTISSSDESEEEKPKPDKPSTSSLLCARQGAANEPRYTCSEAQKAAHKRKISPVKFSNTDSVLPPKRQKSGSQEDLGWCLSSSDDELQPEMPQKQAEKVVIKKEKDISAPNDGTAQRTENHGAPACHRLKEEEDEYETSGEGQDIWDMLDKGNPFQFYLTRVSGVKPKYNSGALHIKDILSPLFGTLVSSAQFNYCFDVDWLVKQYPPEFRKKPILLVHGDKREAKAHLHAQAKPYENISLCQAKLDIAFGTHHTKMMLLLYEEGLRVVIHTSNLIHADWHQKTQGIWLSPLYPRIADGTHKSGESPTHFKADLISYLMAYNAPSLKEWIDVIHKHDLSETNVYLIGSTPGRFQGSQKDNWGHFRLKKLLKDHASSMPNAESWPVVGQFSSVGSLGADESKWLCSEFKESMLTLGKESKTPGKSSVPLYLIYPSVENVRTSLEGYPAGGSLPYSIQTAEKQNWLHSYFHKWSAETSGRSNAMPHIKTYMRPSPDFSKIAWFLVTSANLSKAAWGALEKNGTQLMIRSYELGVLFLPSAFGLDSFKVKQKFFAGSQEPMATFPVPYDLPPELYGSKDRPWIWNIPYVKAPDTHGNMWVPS
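Recombinant human Tdp1 (E. coli-expressed, 1 nM final) preincubated with compounds 15 min at room temperature, then 5'-biotin/3'-phosphotyrosine-FITC DNA substrate (15 nM final) added for 5 min. AlphaScreen beads (10 ug/ml final) added 10 min; cleavage lowers signal.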
ELG1 DNA repair: qHTS screen for small molecules that inhibit ELG1-dependent DNA repair in human embryonic kidney (HEK293T) cells expressing luciferase-tagged ELG1; 2.3% of 330,000 active; HEK293T ELG1-luciferase reporter, luminescence, 16 h; DNA damage induced by 5-fluorouridine; AID 504467, 2011; Potency, µM (series often up to 46.1 µM), for inactives: at the highest dose activity change, negative = inhibition, most hits filed as inhibitors; also: potency is read from the fitted curve at half-maximal effect; nearly all actives have a fitted effect of over 55% in size
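Luminescence from the luciferase reporter, measured 30 min after ONE-Glo reagent at room temperature, was the read-out. Beforehand, 2,000 cells per well were exposed for 16 hr at 37 °C to 5-fluorouridine together with compound or vehicle.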
IL1B secr inh: qHTS for Inhibitors of Inflammasome Signaling: IL-1-beta AlphaLISA Primary Screen; 4.7% of 360,000 active; activity change, % at 57.5 µM; THP-1 LPS/ATP IL-1B secretion, AlphaLISA, 16 h; hits give low values; in the data active = activity change below about -50%; inconclusive = mostly about -30% to -49%
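THP-1 cells pretreated 1 hr with compounds (up to 57.5 uM final), then stimulated with LPS (250 ng/mL final) plus ATP (1.25 mM final); secreted IL-1B measured by AlphaLISA after 16 hr, decreased signal indicating inhibition.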
TDP1 cell noCPT: qHTS for Inhibitors of human tyrosyl-DNA phosphodiesterase 1 (TDP1): qHTS in cells in absence of CPT. DT40 Tdp1-/- hTDP1 cells, no CPT, ATP luminescence, 48 h. Potency, µM (series often up to 46.2 µM), for inactives: at the highest dose activity change, negative = growth inhibition, usual class: inhibitors. 15% of 420,000 active. AID 686978, 2013; also: potency is read from the fitted curve at half-maximal effect; nearly all actives have a fitted effect of over 55% in size
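Growth of hTDP1-complemented DT40 Tdp1-knockout cells is measured by ATP luminescence after at least 48 hr compound exposure at 37 °C, with DMSO substituting for the 20 nM CPT used in the parallel screen.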
Giardia kill: Small Molecules that selectively kill Giardia lamblia: qHTS; Giardia lamblia trophozoite viability; activity change, % at 7.66 µM, hits read low; 0.15% of 340,000 active; in the data active = activity change below about -80%; inconclusive = between about -30% and that limit;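 also: parasites exposed to compound for two days anaerobically before the ATP read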
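Luminescent ATP signal served as the viability read-out, measured 15-30 min after adding ATP detection reagent to trophozoites that had been incubated with compounds for 48 hrs at 37 deg C anaerobically at 100 cells/well.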
DT40 TDP1 CPT: qHTS for Inhibitors of human tyrosyl-DNA phosphodiesterase 1 (TDP1): qHTS in cells in presence of CPT; chicken DT40 Tdp1-/-;hTDP1 cells + 20 nM CPT, ATP luminescence, 48 h; Potency, µM (series often up to 46.2 µM), for the others: at the highest dose activity change, negative = growth inhibition, hits mostly inhibitors; 12% of 420,000 active; also: potency is read from the fitted curve at half-maximal effect; nearly all actives have a fitted effect of over 55% in size
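Chicken DT40 Tdp1-/- cells stably complemented with human TDP1 were seeded at 400 cells/well in medium containing 20 nM camptothecin, exposed to pin-transferred compounds, and grown at 37 °C for at least 48 hr. Viability was read as ATP luminescence.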
An asterisk follows results filed as active; ? = inconclusive; nt = not tested or not shown; [ ] = another dose, or the depositor's remark. Most compounds without a hit are left out; they make up all but 19% or so of the library. Unless noted, calls follow the shape of the dose curve; as a rule, active = well fitted curve in the direction sought with a large enough effect; inconclusive = small, poorly fitted or top-dose-only effect, or another doubt; inactive = no such curve, though single readings can be large; an effect the other way counts as inactive or inconclusive. % is scaled to controls: 0 for no effect and ±100 for the full control effect.

SMILES	TDP1 block	ELG1 DNA repair	IL1B secr inh	TDP1 cell noCPT	Giardia kill	DT40 TDP1 CPT
O=C(O)c1cccc(-n2sc3ccccc3c2=O)c1	-0.2%	23.6%	-106.6*	?	2.6	?
Cc1ccc2nc(-c3cccc(NS(C)(=O)=O)c3)cc(-c3ccccc3)c2c1	4.6%	?	-100.5*	?	43.7	?
CC1=CCC2C(=O)N(c3cccc(C(=O)N(C)C4CCCCC4)c3)C(=O)C2C1 (stereo not given)	-1.0%	-13.0%	-21.4	-24.7%	3.9	-29.1%
CCN1CCN(CC(O)COC(c2ccccc2)c2ccccc2C)CC1 (stereo not given)	nt	-0.3%	2.0	-10.0%	15.7	?
Cc1cnc([N+](=O)[O-])n1CCOC(=O)c1cccc(F)c1	nt	0.0%	12.4	-0.2%	-80.7*	-11.7%
O=C(CN1C(=O)NC2(CCCC2)C1=O)N1CCc2ccccc2C1	1.3%	-10.4%	18.8	9.3%	-9.2	14.7%
COc1ccc(C(=O)NCCNc2nc3cc(C)cc(C)c3cc2C#N)cc1	nt	nt	-19.1	?	nt	?
CC(=O)NCC(=O)NC1CCCc2c1cnn2-c1ccc(C(C)(C)C)cc1 (stereo not given)	3.5%	-20.4%	37.1	4.11µM*	15.5	-15.4%
COc1ccc(CNC(=O)C2Cc3cc(S(=O)(=O)N4CCCC4)ccc3N2C(C)=O)c(OC)c1 (stereo not given)	3.8%	-7.5%	-9.5	1.3%	-0.3	-20.4%
Cc1ccc(-n2c3nc(=O)n(C)c(=O)c-3cc3ccccc32)cc1	nt	-6.9%	36.8	?	-3.3	?
COc1cc(NC(=O)C2CC(c3c(F)cccc3Cl)=NO2)cc(OC)c1OC (stereo not given)	nt	?	-15.5	10.3µM*	?	?
COc1ccc(/C=N/NC(=O)c2ccc(COc3cccc4cccnc34)cc2)cc1O	4.8%	?	-1.5	13µM*	2.9	?
CCCCc1nc2ccccc2c(N)c1CCC (tested in a mixture with another compound)	-2.7%	?	-96.6*	18.4µM*	-8.2	?
COc1cc(C(=O)NCCNc2nc3ccc(C)cc3cc2C#N)cc(OC)c1OC	nt	14.6µM*	?	?	39.5	-14.3%
O=C1c2cc(Br)ccc2OC2C=CC=CC12 (stereo not given)	-6.1%[56.1 µM]	?	10.6	-15.3%	-26.8	-5.8%
O=C(Cc1ccc(F)cc1)Nc1cccc(-c2nc3cccnc3s2)c1	5.7%	nt	nt	-7.2%	nt	-10.2%
COc1ccc(NC(=O)Nc2ccc(O)c3ccccc23)cc1	nt	nt	0.5	13µM*	26.0	5.8µM*
COc1ccc(S(=O)(=O)N2CCC(C(=O)N(CC(C)C)C3CCS(=O)(=O)C3)CC2)cc1OC (stereo not given)	nt	?	4.3	1.8%	-9.2	4.7%
Cc1ncc2c(c1CNC(=O)c1ccc3c(c1)OCO3)CCN(C(=O)c1cccc(-n3cccn3)c1)C2	nt	nt	nt	-22.1%	nt	0.3%[9.04 µM]
CCCCn1c(N)c(N(CC(C)C)C(=O)c2ccc([N+](=O)[O-])o2)c(=O)[nH]c1=O	0.9%	-1.8%	-4.2	-11.8%	12.9	-7.9%
O=C(Nc1ccc(Cl)c(Cl)c1)c1ccc2c(c1)OCO2	-0.7%	?	-7.0	?	-1.0	13.5%
COc1cccc(-n2c(SC)nnc2C2CCN(Cc3nc4ccccc4s3)CC2)c1	nt	nt	nt	?	nt	2.5%[9.04 µM]
